A short description of assay [1]: NCI Yeast Anticancer Drug Screen. Data for the rad50 strain (AID 155).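 Further: 0% = growth of vehicle-only cultures of the same strain.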 As to conditions: S. cerevisiae rad50 strain growth inhibition; at 50.0 µM; stronger effect = higher value. Put shortly:
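Growth of the mutant yeast was measured after compound exposure and referenced to vehicle-treated cultures.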

Assay [2] is described as follows: NCI Yeast Anticancer Drug Screen. Data for the mec2-1 strain (AID 157). As to conditions: S. cerevisiae mec2-1 strain, at 50.0 µM, stronger effect = higher value. The procedure, abridged:
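Cells of the genetically defined mec2-1 yeast strain are incubated with test compound. Inhibition of growth is calculated against vehicle-treated controls.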

Assay [3] can be described thus: NCI Yeast Anticancer Drug Screen. Data for the sgs1 mgt1 strain (AID 161).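 Further: 0% = growth of cultures given vehicle only.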 Conditions: S. cerevisiae sgs1 mgt1 strain, at 50.0 µM, stronger effect = higher value. Put shortly: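 Inhibition of yeast growth, normalised to vehicle-treated controls, is reported for a strain bearing genetic alterations in DNA damage repair.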
A short description of assay [4]: NCI Yeast Anticancer Drug Screen. Data for the cln2 rad14 strain (AID 165).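 Further: 0% = growth equal to vehicle treated cultures.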 As to conditions: S. cerevisiae cln2 rad14 strain, at 50.0 µM, stronger effect = higher value. Put shortly: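 The screen exposed genetically defined yeast (cln2 rad14) to test compounds and scored growth inhibition relative to vehicle-treated controls.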
A short description of assay [5]: NCI Yeast Anticancer Drug Screen. Data for the bub3 strain (AID 167). Conditions: S. cerevisiae bub3 mutant strain, at 50.0 µM, stronger effect = higher value. Put shortly:
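Whole-cell yeast assay. The mutant strain was incubated with compounds, and growth inhibition was determined by comparison with vehicle-treated cells.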

Assay [6] is described as follows: NCI Yeast Anticancer Drug Screen. Data for the mlh1 rad18 strain (AID 175). As to conditions: S. cerevisiae mlh1 rad18 strain growth inhibition; at 50.0 µM; stronger effect = higher value. Put shortly: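 Compound-treated yeast growth, normalised to vehicle controls. Strain bears defined DNA repair mutations.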

Structures are written as SMILES. Compounds without any hit were thinned out: in the full panel of roughly 79,000, 15% have a hit. Unmarked numbers belong to inactive results. Activity calls are given as the source filed them. No stated cut-off is given here; in the data, active means growth inhibition above about 70%; inactive means the rest.

With `COC(CNc1nc2c(s1)c1c(O)c3c(O)c(C)c4c(c32)C(=O)C(C)(O/C=C\C(OC)C(C)C(OC(C)=O)C(C)C(O)C(C)C(O)C(C)/C=C/C=C(/C)C(=O)N1)O4)OC` (stereo not given), the growth inhibition in assay [1] was 6.15%; in assay [2], -5.6%; in assay [3] it was -13%; in assay [4], 14.3%; in assay [5], -15.6%; in assay [6] it was -4.65%.

Regarding `C=C(C)C(=O)NC(N)=NC#N`, the growth inhibition in assay [1] is -44%; in assay [2], -9.25%; in assay [3] it was -5.4%; in assay [4], -13.8%; in assay [5], -1.55%; in assay [6], 6.15%.

Turning to `CCOCCOCCOc1c(Cl)cc(Cl)cc1Cl`, the growth inhibition was -6.65% in assay [1]; 1.9% in assay [2]; -7.35% in assay [3]; -46% in assay [4]; 30.2% in assay [5]; -21.6% in assay [6].

Regarding `O=C(c1ccccc1)c1ccc2ccc(F)cc2c1C(=O)O`, the growth inhibition was -4% in assay [1]; 17.9% in assay [2]; 2.05% in assay [3]; -17.9% in assay [4]; 16.6% in assay [5]; -7.7% in assay [6].

For `O=c1[nH]c2c(Cl)cc(Cl)c(Cl)c2c2ccccc12`, the growth inhibition in assay [1] is -0.45%; in assay [2] it was 7.65%; in assay [3] it was 1.5%; in assay [4], -18.4%; in assay [5], 21.1%; in assay [6], 4.85%.

`CC(C)CCc1c(Cl)nc(Cl)nc1Cl`: the growth inhibition in assay [1] is 32.2%; in assay [2], 38.6%; in assay [3], 33.6%; in assay [4], 10.1%; in assay [5] it was 43.9%; in assay [6] it was 16.9%.

Regarding `C#CC1(O)CCC2[C@@H]3CCc4cc(Oc5nc(F)nc(-c6c7ccccc7cn6C)n5)ccc4C3CC[C@@]21C` (stereo not given in full), the growth inhibition in assay [1] is 37.5%; in assay [2], 25.3%; in assay [3], 1.4%; in assay [4], 5.05%; in assay [5], 32.6%; in assay [6], 42.8%.

For the molecule `CC(=O)Nc1ccc(I)cc1`, the growth inhibition in assay [1] was 40.7%; in assay [2], 3.2%; in assay [3], 15.2%; in assay [4] it was -0.8%; in assay [5], -7.65%; in assay [6] it was 21.9%.

For `C=CCc1cc(C(=O)O)ccc1OC`, the growth inhibition in assay [1] was -36.4%; in assay [2], -23.6%; in assay [3], -16.1%; in assay [4], -1.7%; in assay [5] it was -30.4%; in assay [6], -13.9%.

Take `COC1=NC(NC2OCC(O)C(O)C2O)=C(NC(C)=O)CN1C` (stereo not given): the growth inhibition is -46.5% in assay [1]; -41.4% in assay [2]; -20.1% in assay [3]; -3.65% in assay [4]; -31.7% in assay [5]; -22.4% in assay [6].

Regarding `CCN(CC)Cc1ccccc1COC(=O)c1ccc(OC)cc1`, the growth inhibition in assay [1] is -0.1%; in assay [2] it was -3.45%; in assay [3], 14.8%; in assay [4], -15.2%; in assay [5], -7.25%; in assay [6], 11.3%.

For `CC1=NN(c2cc(S(=O)(=O)O)ccc2Cl)C(=O)C1N=Nc1ccccc1` (stereo not given), the growth inhibition is -23.3% in assay [1]; -26.2% in assay [2]; -30.1% in assay [3]; 12.3% in assay [4]; -20.6% in assay [5]; -24.8% in assay [6].

As to `COC(=O)CNC(=O)C(Cc1ccc(OCc2ccccc2)cc1)NC(=O)OC(C)(C)C` (stereo not given), the growth inhibition in assay [1] was 6.65%; in assay [2], 11%; in assay [3], 23.1%; in assay [4], 2.25%; in assay [5], -10.6%; in assay [6], 26.6%.

As to `OC1COc2c3ccccc3nn2C1` (stereo not given), the growth inhibition is -1.35% in assay [1]; 2.85% in assay [2]; 21.7% in assay [3]; 14.5% in assay [4]; 7.8% in assay [5]; 30.1% in assay [6].

As to `CC1OC(CO)C2OC(C)OCC2O1` (stereo not given), the growth inhibition in assay [1] is -14.2%; in assay [2], -13.9%; in assay [3], -12.8%; in assay [4] it was -18.1%; in assay [5], 5.75%; in assay [6] it was 3.95%.

`CCOC(=O)c1nnsc1NC(=O)Nc1ccc(Cc2ccc(NC(=O)Nc3snnc3C(=O)OCC)cc2)cc1`: the growth inhibition in assay [1] is -14.3%; in assay [2] it was 8.25%; in assay [3], 12.2%; in assay [4], 18.3%; in assay [5], 5.45%; in assay [6], 10.3%.

In the case of `COc1cc(C(c2ccc(N(Cc3ccccc3)Cc3ccccc3)cc2NC(C)=O)c2ccc(N(Cc3ccccc3)Cc3ccccc3)cc2NC(C)=O)ccc1O`, the growth inhibition is 2.75% in assay [1]; 2.05% in assay [2]; -11.4% in assay [3]; -8.2% in assay [4]; -5.1% in assay [5]; 38.2% in assay [6].

On to `CCC(C)C1CCCCC1OC(=O)CCl` (stereo not given), for which the growth inhibition in assay [1] was -5.45%; in assay [2] it was -14.8%; in assay [3] it was -16.3%; in assay [4], 0.05%; in assay [5], -9.55%; in assay [6], -18.6%.

On to `Cc1ccc(S(=O)(=O)OC2C(C)OCOC3COCOC32)cc1` (stereo not given), for which the growth inhibition in assay [1] is -6.3%; in assay [2], -6.45%; in assay [3], 5.4%; in assay [4], -13.7%; in assay [5] it was 2.65%; in assay [6] it was -9.85%.

In the case of `COc1cc2c(c(OC)c1OC)-c1ccc(OC)c(=O)cc1C(NC(=O)CCCCCNc1ccc(N=[N+]=[N-])cc1[N+](=O)[O-])CC2` (stereo not given), the growth inhibition in assay [1] is 88.5% (active); in assay [2], 84.4% (active); in assay [3], 45%; in assay [4], 36%; in assay [5], 12.8%; in assay [6], 84.3% (active).

Values taken from PubChem BioAssay (NCI).
